# According to PubChem BioAssay AID588342 (National Center for Advancing Translational Sciences (NCATS), 2011):
# The campaign covered roughly 360,000 compounds. About 25,000 (6.9%) were called active. About 9% were inconclusive and are not listed. Shown is part of a subset that was picked to be rich in actives. A number with no mark means an inactive call. Calls come from the whole dose curve; as a rule, active = well fitted inhibition curve with a large enough effect; inconclusive = small, poorly fitted or top-dose-only effect; inactive = flat fitted curve, though single readings scatter.
# Target: Luciferin 4-monooxygenase (Photinus pyralis) (UniProt P08659)
# Experiment: qHTS profiling assay for firefly luciferase inhibitor/activator using purifed enzyme and Km concentrations of substrates (counterscreen for miR-21 project); note: nearly all actives have a fitted effect of over 55% in size;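 for activity change, negative = inhibition: plate controls were vehicle for no effect and reference inhibitor for full effect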
# Settings: purified FLuc, luminescence inhibition; series mostly up to 57.5 µM; activity change, negative = inhibition: at the top concentration
# Procedure, shortened: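 Biochemical qHTS of compounds, final roughly 60 µM downward over six points, against 10 nM purified firefly luciferase using Km concentrations of substrates (10 uM D-luciferin, 10 uM ATP) in Tris acetate pH 7.5 buffer; luminescence output.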
# Potency is the fitted concentration of half-maximal effect.
# Luciferin 4-monooxygenase (Photinus pyralis), sequence (P08659 whole entry, looked up): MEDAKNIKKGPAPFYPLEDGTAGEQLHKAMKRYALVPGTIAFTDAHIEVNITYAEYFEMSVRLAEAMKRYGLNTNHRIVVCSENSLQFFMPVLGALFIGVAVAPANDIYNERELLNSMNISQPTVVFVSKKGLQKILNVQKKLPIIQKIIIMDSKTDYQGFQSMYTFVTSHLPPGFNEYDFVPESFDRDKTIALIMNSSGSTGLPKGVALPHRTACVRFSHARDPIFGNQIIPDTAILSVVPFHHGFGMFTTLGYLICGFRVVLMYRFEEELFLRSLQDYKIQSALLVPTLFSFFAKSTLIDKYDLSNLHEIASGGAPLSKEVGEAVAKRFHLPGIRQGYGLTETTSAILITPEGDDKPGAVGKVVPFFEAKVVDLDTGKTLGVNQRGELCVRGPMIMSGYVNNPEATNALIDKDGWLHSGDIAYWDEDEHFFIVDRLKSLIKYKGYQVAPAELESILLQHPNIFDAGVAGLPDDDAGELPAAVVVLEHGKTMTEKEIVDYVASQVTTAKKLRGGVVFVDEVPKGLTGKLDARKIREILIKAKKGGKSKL
SMILES,"activity change, negative = inhibition [%]",Potency
Cc1ccc(C)c(N2CCN(c3ccc4cc(S(=O)(=O)N5CCC(C)CC5)ccc4n3)CC2)c1,0.974,–
CCCNC(=O)c1c(Cl)cnn1-c1ccc(C)cc1,–,9.53 µM (active)
Cc1ccc(-c2cc(C(=O)N3CCc4ccccc4C3)no2)cc1,–,23.9 µM (active)
COc1ccc(Cl)cc1NC(=O)c1cccc(N2C(=O)C3CC=CCC3C2=O)c1 (configuration not stated),3.07,–
Cc1ccc(NC(=O)c2nc(S(=O)(=O)Cc3cccc(C)c3)ncc2Cl)cc1,-18.8,–
O=C(CSc1ncc(CO)n1Cc1ccc(F)cc1)NCc1ccco1,2.1,–
COc1cccc2cc(C(=O)NCc3ccc(C)cc3)c(=N)oc12,–,5.36 µM (active)
Cc1cc(C)c2oc(C(=O)Nc3ccc(S(=O)(=O)Nc4nccc(C)n4)cc3)cc(=O)c2c1,-0.483,–
COC(=O)c1ccc(CNC(=O)c2ccc3oc(C(C)C)nc3c2)cc1,–,13.5 µM (active)
O=C(Nc1ccc2c(c1)OCCO2)C1CCCC1,–,9.53 µM (active)
CCc1ccccc1NC(=O)c1cc(-c2ccc3c(c2)OCO3)on1,–,inactive
O=C(CNS(=O)(=O)c1ccc2ccccc2c1)Nc1ccc(F)c(F)c1F,-0.997,–
CCOC(=O)c1c(C)[nH]c(C)c1S(=O)(=O)N1CCCC(C(=O)NCc2ccccc2Cl)C1 (configuration not stated),-8.43,–
COc1ccc(CN2CCc3nc(Nc4ccccc4)ncc3C2)c(OC)c1OC,2.56,–
Cc1cccc(NS(=O)(=O)c2ccc(-c3cnc(C4CC4)o3)cc2)c1,1.53,–
O=c1c2ccccc2ncn1CCCCOc1ccccc1F,-12.9,–
CCCCN(CC)C(=S)Nc1ccc2nc3n(c(=O)c2c1)CCCCC3,3.88,–
CCCCCOC(=O)c1ccc(N2C(=O)C3C4C=CC(C4)C3C2=O)cc1 (configuration not stated),-15.4,–
CC(O)c1cccc(NC(=O)Cc2cccc3ccccc23)c1 (configuration not stated),-9,–
COc1ccc(Cn2cc(C(=O)c3ccc(C)cc3)c(=O)c3cc(OC)c(OC)cc32)cc1,-2.14,–
NS(=O)(=O)c1ccc(NC(=O)C(=O)Nc2ccc3nc4n(c(=O)c3c2)CCCCC4)cc1,1.12,–
CCS(=O)(=O)C1=NSC2=NC(=O)/C(=C\c3cc(C)n(-c4cccc(OC)c4)c3C)C(=N)N21,–,6.75 µM (active)
NC(=O)c1ccsc1NC(=O)COC(=O)COc1ccc(C=O)cc1,6.4,–

SMILES,"activity change, negative = inhibition [%]",Potency
O=C(CCc1ccccc1)NCc1ccc2c(c1)CCN2C(=O)c1ccccc1,-14,–
Cc1ccccc1CN1CCN(C(=O)c2cccc(F)c2)CC1,4.88,–
CNC(=S)NNC(=O)c1sccc1OCc1ccccc1,0.426,–
O=C(c1cc(COc2cccc(C(F)(F)F)c2)on1)N1CCSCC1,-0.261,–
Brc1ccc(-c2nnc(-c3ccccc3)o2)o1,–,6.01 µM (active)
COc1ccc(-n2cnnc2SCC(=O)Nc2cccc(S(N)(=O)=O)c2)cc1,1.34,–
CC(C)c1ccc(C(=O)NCCCc2ccccc2)cc1,–,10.7 µM (active)
CCOc1ccccc1-c1cc(C(=O)N/N=C(\C)c2cccnc2)c2ccccc2n1,2.99,–
COc1cc(C(=O)NCCc2csc3nc(-c4ccccc4C)nn23)cc(OC)c1OC,-6.88,–
COc1ccc(CC(=O)N2CC(=O)Nc3ccc(Br)cc3C2c2ccc(F)cc2)cc1OC (configuration not stated),0.675,–
O=C(c1ccc(Cn2cc([N+](=O)[O-])cn2)o1)N1CCCC1,14.7,–
COc1ccc(OC)c(NC(=O)CN2CCCN(Cc3cc(C)ccc3C)S2(=O)=O)c1,-1.23,–
Cc1ccc(C(C[N+](=O)[O-])c2c(C)cc3ccccn23)cc1 (configuration not stated),0.648,–
O=C(NC1CC(=O)N(c2ccccc2)C1)c1ccco1 (configuration not stated),-0.409,–
O=C(CCn1ccc2cc(S(=O)(=O)N3CCCC3)ccc21)NCc1cccc(Cl)c1,-7.4,–
CCOC(=O)C1=C(c2ccccc2)O/C(=C(/C(=O)OC)C(F)(F)F)S1,0.0843,–
Cc1nc2ccccn2c1C(=O)NN=C1CCN(C)CC1,-1.15,–
Cc1ccc(S(=O)(=O)c2ccc(Cl)cc2)cc1S(=O)(=O)NC(C(=O)O)C(C)C (configuration not stated),-1.66,–
CCC(C)c1ccc2oc(-c3ccc(NC(=O)c4cc5ccccc5o4)cc3)nc2c1 (configuration not stated),-2.07,–
O=C(c1ccc(Cl)nc1)N1CCN(S(=O)(=O)c2ccc3c(c2)OCCO3)CC1,-2.36,–
CCc1ccccc1NC(=O)c1ccc2nc(CCc3ccccc3)oc2c1,-22.5,–
Cc1cccc(NC(=O)NC(=S)NC(=O)c2ccccc2)c1,–,19 µM (active)
CC(NS(=O)(=O)c1ccc(OCC(=O)N2CCCC2)cc1)c1ccccc1 (configuration not stated),2.33,–

SMILES,"activity change, negative = inhibition [%]",Potency
CNCC(O)CN1CCN(c2ccccc2OC)CC1 (configuration not stated),-0.912,–
COc1ccc(S(=O)(=O)N2CCN(C(C)C(=O)Nc3ccc(C(C)C)cc3)CC2)cc1 (configuration not stated),-15.9,–
Cc1nc(C)c(-c2csc(NCCc3ccccc3)n2)s1,–,16.9 µM (active)
CCOc1ccc(NC(=O)c2cccc3c2C(=O)N(CC2CCCO2)C3)cc1 (configuration not stated),–,8.49 µM (active)
Cc1cc(C)cc(NC(=O)C2CCCN2S(=O)(=O)c2cccc3cccnc23)c1 (configuration not stated),3.8,–
COc1ccc(C(C#N)Nc2ccccc2C)cc1 (configuration not stated),-19,–
COc1ccc(CNC(=O)c2cc3c(s2)-c2ccccc2OC3)cc1,-6.91,–
Cc1ccnc(NC(=O)C(C)N2C(=O)c3ccccc3C2=O)c1 (configuration not stated),-0.934,–
CCOCCCNC(=O)c1ccc(CS(=O)(=O)c2cccc(C(F)(F)F)c2)o1,1.28,–
CN(CCO)c1ccc(/C=N/Nc2nncc3ccccc23)cc1,–,0.0757 µM (active)
c1ccc(Nc2nc(-c3ccncc3)cs2)nc1,–,4.78 µM (active)
Cc1ccc2nc(N3CCN(c4cccc(Cl)c4)CC3)c3nnnn3c2c1,-5.21,–
FC(F)Oc1ccc(NC(=S)NCc2ccco2)cc1Cl,-12.8,–
Cc1ccc(OCC(=O)OCc2cc(=O)n3nc(C4CC4)sc3n2)cc1C,-5.73,–
COc1cccc(/C=N/Nc2ncc(C(F)(F)F)cc2Cl)c1O,-8.77,–
CN(CC(=O)NCc1ccc2c(c1)OCO2)CC(=O)Nc1ccc(F)c(F)c1F,6.28,–
COc1ccccc1C(=O)NC(=O)COC(=O)c1ccco1,12.2,–
CC(=O)Nc1ccc(Oc2ccc3c(c2)C(=O)NC3=O)cc1,-3.16,–
CC(=O)Oc1ccc(N(C(C)=O)S(=O)(=O)c2ccc3ccccc3c2)cc1Br,-10.9,–
CN(CC(=O)Nc1cccc(F)c1)C(=O)CC1CCCC1,3.45,–
COc1ccc(C/C(C)=N/NC(=O)c2cc(C)oc2C)cc1,-11.8,–
